Experimental data: the supplement of paper PMC4022240
± gives the standard deviation.

T1: HaloTag-ATRX ADD domain (163-292)
T1 chain: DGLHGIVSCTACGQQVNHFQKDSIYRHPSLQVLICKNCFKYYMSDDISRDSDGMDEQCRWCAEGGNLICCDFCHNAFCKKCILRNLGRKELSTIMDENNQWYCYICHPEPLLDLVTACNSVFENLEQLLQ

B1: Unmod H1 variant A P A P A E K T P V K K K (peptide)
chain: APAPAEKTPVKKK
B2: Unmod H1 variant S E T A P A A P A A P A P (peptide)
chain: SETAPAAPAAPAP
B3: Unmod H1 variant E K N N S R I K L G L K S (peptide)
chain: EKNNSRIKLGLKS
B4: Unmod H1 variant G A A K R K A S G P P V S (peptide)
chain: GAAKRKASGPPVS
B5: Unmod H1 variant K P K K A T G A A T P K K (peptide)
chain: KPKKATGAATPKK
B6: Unmod H1 variant V K K K A R K S A G A A K (peptide)
chain: VKKKARKSAGAAK
B7: Unmod H1 variant K A K K A G A A K A K K P (peptide)
chain: KAKKAGAAKAKKP
B8: Unmod H1 variant P K K A K K P A A A A G A (peptide)
chain: PKKAKKPAAAAGA
B9: Unmod H1 variant T P K K S A K K T P K K A (peptide)
chain: TPKKSAKKTPKKA
B10: Unmod H1 variant A S G S F K L N K K A A S (peptide)
chain: ASGSFKLNKKAAS

Molecular target: T1, HaloTag-ATRX ADD domain (163-292)
Assay: peptide microarray binding signal (635 nm), min-max normalized on array (fraction of array maximum); higher = stronger binding
Settings: peptide region: Unmod H1 variant; binder concentration: 50 nM
Method in brief: (§1)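 Binding signal is the mean intensity of triplicate spots, min-max scaled within each library. Histone 13-mer peptide–cellulose conjugates were spotted in triplicate on nitrocellulose with a Cy3 tracer and blocked overnight at 4°C. Probing lasted 1 h at 4°C, either with biotin-labelled HaloTag reader fusions (10 nM to 1 μM) and streptavidin-Alexa Fluor 647 or with rabbit histone antibodies (1:10,000 to 1:2,000) and anti-rabbit Alexa 647. An Axon GenePix 4000B read signal at 635 nm and misprints at 532 nm.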

| Binder | peptide microarray binding signal |
| --- | --- |
| B1 | 0.021 ± 0.0011 |
| B2 | 0.0194 ± 0.0011 |
| B3 | 0.0196 ± 0.00022 |
| B4 | 0.0168 ± 0.00018 |
| B5 | 0.00674 ± 0.0014 |
| B6 | 0.0176 ± 0.00024 |
| B7 | 0.01282 ± 3.1e-05 |
| B8 | 0.0116 ± 7.8e-05 |
| B9 | 0.0108 ± 0.0035 |
| B10 | 0.0207 ± 0.0013 |

Same assay, conditions: peptide region: Unmod H1 variant; binder concentration: 500 nM

| Binder | peptide microarray binding signal |
| --- | --- |
| B1 | 0.0189 ± 0.00097 |
| B2 | 0.00995 ± 0.00098 |
| B3 | 0.0155 ± 0.00098 |
| B4 | 0.00757 ± 0.00056 |
| B5 | 0.00957 ± 0.00063 |
| B6 | 0.0081 ± 0.00035 |
| B7 | 0.0114 ± 0.00065 |
| B8 | 0.00771 ± 0.00013 |
| B9 | 0.0104 ± 0.0011 |
| B10 | 0.00791 ± 0.00049 |

molecular target: HaloTag-ING2 PHD (mouse Ing2 200-280); assay: as above; settings: peptide region: Unmod H1 variant; binder concentration: 10 nM
Method in brief: as §1

| Binder | peptide microarray binding signal |
| --- | --- |
| B1 | 0.00466 ± 0.00027 |
| B2 | 0.00394 ± 0.0003 |
| B3 | 0.00585 ± 0.0006 |
| B4 | 0.00245 ± 5e-05 |
| B5 | 0.003939 ± 2.1e-05 |
| B6 | 0.00203 ± 4.1e-05 |
| B7 | 0.00424 ± 5.8e-05 |
| B8 | 0.00322 ± 4.7e-05 |
| B9 | 0.00322 ± 4.7e-05 |
| B10 | 0.00233 ± 5.8e-05 |

same assay, conditions: peptide region: Unmod H1 variant; binder concentration: 100 nM

| Binder | peptide microarray binding signal |
| --- | --- |
| B1 | 0.012 ± 0.00083 |
| B2 | 0.00418 ± 0.00041 |
| B3 | 0.0201 ± 0.0018 |
| B4 | 0.00822 ± 0.00024 |
| B5 | 0.00893 ± 0.00084 |
| B6 | 0.00553 ± 0.00055 |
| B7 | 0.00935 ± 0.00021 |
| B8 | 0.00652 ± 0.00013 |
| B9 | 0.0121 ± 0.0049 |
| B10 | 0.00425 ± 7.2e-05 |

molecular target: anti-H3K4me3 antibody ab8580; assay: as above; settings: peptide region: Unmod H1 variant; binder concentration: 1:2,000 dilution
Method in brief: as §1

| Binder | peptide microarray binding signal |
| --- | --- |
| B1 | 0.00136 ± 0.00038 |
| B2 | 0.00274 ± 0.001 |
| B3 | 0.00196 ± 0.00038 |
| B4 | 0.000793 ± 1.2e-05 |
| B5 | 0.000925 ± 2.1e-05 |
| B6 | 0.00145 ± 0.00015 |
| B7 | 0.000906 ± 2.4e-05 |
| B8 | 0.000736 ± 1.2e-05 |
| B9 | 0.000812 ± 4.4e-05 |
| B10 | 0.00132 ± 0.0003 |

same assay, conditions: peptide region: Unmod H1 variant; binder concentration: 1:10,000 dilution

| Binder | peptide microarray binding signal |
| --- | --- |
| B1 | 0.00223 ± 7.3e-05 |
| B2 | 0.00337 ± 0.00036 |
| B3 | 0.00137 ± 4.9e-05 |
| B4 | 0.000799 ± 8.3e-06 |
| B5 | 0.00171 ± 5.9e-05 |
| B6 | 0.00143 ± 2.4e-05 |
| B7 | 0.00148 ± 2.9e-05 |
| B8 | 0.001541 ± 1.5e-05 |
| B9 | 0.00137 ± 4.9e-05 |
| B10 | 0.000913 ± 1.6e-05 |

molecular target: anti-H3K9me3 antibody ab8898; assay: as above; settings: peptide region: Unmod H1 variant; binder concentration: 1:2,000 dilution
Method in brief: as §1

| Binder | peptide microarray binding signal |
| --- | --- |
| B1 | 0.000906 ± 4.5e-05 |
| B2 | 0.00159 ± 8.6e-05 |
| B3 | 0.000317 ± 5.6e-06 |
| B4 | 0.000211 ± 4.5e-06 |
| B5 | 0.000408 ± 1.2e-05 |
| B6 | 0.000272 ± 4.9e-06 |
| B7 | 0.000423 ± 8.2e-06 |
| B8 | 0.000483 ± 9.2e-06 |
| B9 | 0.000287 ± 1.1e-05 |
| B10 | 0.000257 ± 2.7e-06 |

same assay, conditions: peptide region: Unmod H1 variant; binder concentration: 1:10,000 dilution

| Binder | peptide microarray binding signal |
| --- | --- |
| B1 | 0.00098 |
| B2 | 0.00167 ± 2.8e-05 |
| B3 | 0.00098 |
| B4 | 0.000634 |
| B5 | 0.00121 ± 2.4e-05 |
| B6 | 0.000634 |
| B7 | 0.00075 ± 7.9e-06 |
| B8 | 0.00098 |
| B9 | 0.000865 ± 9e-06 |
| B10 | 0.00075 ± 1.6e-05 |
